HT1080NT lethal – kills 2HG-producing HT-1080-NT fibrosarcoma cells. Potency, µM (series often up to 46.1 µM), for inactives: at the top dose activity, negative = less viability, actives largely listed as cytotoxic. hit rate 1.6% among 360,000. HT-1080-NT fibrosarcoma viability, CellTiter-Glo ATP luminescence, 48 h. AID 686970;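 also: NT is the 2HG producing partner of a matched IDH1 knockdown line; potency is read from the fitted curve at half-maximal effect; 0% = DMSO-treated cells and -100% = media-only wells without cells; nearly all actives have a fitted effect of over 55% in size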
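HT-1080-NT fibrosarcoma cells (2HG-overproducing), 750 cells/well in RPMI with 5% FBS, dosed after 2 h and incubated 48 h at 37C. CellTiter-Glo luminescence normalized to DMSO and no-cell wells; concentration-response curves fitted and classed.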
HT1080 IDH1KD tx – kills HT-1080 cells with IDH1 knockdown; hit rate 2% among 360,000; AID 686971; Potency, µM (titrated, usually from 46.1 µM), for inactives: top-dose activity, negative = toxicity, usual class: cytotoxic; HT-1080 IDH1 knockdown viability, ATP luminescence, 48 h;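 also: potency is read from the fitted curve at half-maximal effect; 0% = DMSO wells and -100% = cell-free medium wells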
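Knockdown cells (IDH1KD HT-1080) received compounds 2 h after plating at 750 cells/well and were kept 48 h at 37 °C in 5% FBS RPMI. A CellTiter-Glo luminescence read gave % activity for curve fitting.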
TDP1 cell CPT – growth inhibition of DT40 Tdp1-/-;hTDP1 cells with camptothecin (screen for TDP1 inhibitors); chicken DT40 Tdp1-/-;hTDP1 cells + 20 nM CPT, ATP luminescence, 48 h; hit rate 12% among 420,000; Potency, µM (titrated, usually from 46.2 µM), inactives show at the top dose activity change, negative = growth inhibition, usual class: inhibitors; also: potency is read from the fitted curve at half-maximal effect; nearly all actives have a fitted effect of over 55% in size
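Chicken DT40 Tdp1-/- cells complemented with human TDP1, 400 cells/well, exposed to compounds plus 20 nM camptothecin for at least 48 h at 37 C; viability read as ATP content by CellTiter-Glo luminescence.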
DT40 TDP1 no CPT – qHTS for Inhibitors of human tyrosyl-DNA phosphodiesterase 1 (TDP1): qHTS in cells in absence of CPT. Potency, µM (series often up to 46.2 µM), without a hit: at the highest dose activity change, negative = growth inhibition, usual class: inhibitors. hit rate 15% among 420,000. DT40 Tdp1-/- hTDP1 cells, no CPT, ATP luminescence, 48 h. AID 686978, 2013; also: potency is read from the fitted curve at half-maximal effect; nearly all actives have a fitted effect of over 55% in size
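Luminescent ATP content (CellTiter-Glo) served as the growth readout. Knockout chicken DT40 cells expressing human TDP1 were exposed to compounds without camptothecin for a minimum 48 hr at 37 °C.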
IL-1B inflam inh – inflammasome signaling inhibition, IL-1 beta readout | THP-1 LPS/ATP IL-1B secretion, AlphaLISA, 16 h; hits give low values | activity change, % at 57.5 µM | hit rate 4.7% among 360,000 | AID 743279; in the data active = activity change below about -50%; inconclusive = mostly about -30% to -49%
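THP-1 cells pretreated 1 hr with compounds (up to 57.5 uM final), then stimulated with LPS (250 ng/mL final) plus ATP (1.25 mM final); secreted IL-1B measured by AlphaLISA after 16 hr, decreased signal indicating inhibition.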
* hit, by the source's call; ? = inconclusive; nt = not tested or not shown; [ ] = remark or other dose. The list is not random: actives were taken first. Their share in the collection is about 19%. Unless noted, calls follow the shape of the dose curve; as a rule, active = well fitted curve in the direction sought with a large enough effect; inconclusive = small, poorly fitted or top-dose-only effect, or another doubt; inactive = no such curve, though single readings can be large; an effect the other way counts as inactive or inconclusive. Unless noted, % is scaled to controls: 0 for no effect and ±100 for the full control effect.

SMILES	HT1080NT lethal	HT1080 IDH1KD tx	TDP1 cell CPT	DT40 TDP1 no CPT	IL-1B inflam inh
O=C1NC(c2ccc3ccccc3c2)Nc2ccccc21 (stereo unspecified)	?	?	16µM*	6.5µM*	51
COc1ccc2[nH]c3c(c2c1)CCN1C(=O)N([C@@H](C)C(=O)NCc2ccc(F)cc2)C(=O)[C@]31C	-1%	0%	-12%	?	-13
Cc1cc(=O)n2[nH]c(-c3ccc(C(C)(C)C)cc3)cc2n1	?	?	18µM*	21µM*	-3
CCn1cc(C(=O)OCC(=O)c2cc(C)n(-c3ccc(OC(F)F)cc3)c2C)c(=O)c2ccc(C)nc21	-8%	12%	?	13µM*	-11
CN1CCN(c2ccc(Cl)cc2NC(=O)CCN2C(=O)c3ccccc3C2=O)CC1	7%	1%	-3%	-26%	22
O=C(CC1SC(=Nc2ccc(OC(F)F)cc2)N(CCN2CCOCC2)C1=O)Nc1ccccc1 (stereo unspecified)	18%	-24%	16µM*	?	-12
O=C(c1nn2c(C(F)(F)F)cc(-c3cccs3)nc2c1Cl)N1CCCc2ccccc21	-12%	-24%	16µM*	12µM*	-1
Cc1cccc2cc(CN(Cc3ccccc3)C(=O)c3cccc(F)c3)c(Cl)nc12	-26%	-2%	29µM*	?	-8
COc1ccc(CCNS(=O)(=O)c2ccc(N3CCCCS3(=O)=O)cc2)cc1OC	nt	nt	?	21µM*	nt
Cc1cccc(/C=C2/S/C(=N/N=C3\CC4CCC3(C)C4(C)C)NC2=O)c1 (stereo unspecified)	-3%	-2%[9.24 µM]	?	21µM*	?
Clc1ccc(CSc2nnc(-c3ccccn3)n2Cc2ccco2)c(Cl)c1	6%	6%	?	29µM*	-1
COCCCNC(=O)c1[nH]c2ccccc2c1Sc1ccc(C)cc1	nt	nt	-16%	-30%	nt
Cc1ccc(NC(=O)CCC(=O)c2cccs2)cc1F	5%	13%	-3%	-18%	21
COc1ccc([N+](=O)[O-])cc1NCC(=O)Nc1cccc(S(=O)(=O)N2CCCC2)c1	-7%	-1%	?	16µM*	-10
Cc1ccc(CNc2ccc(O)cc2)cc1	?	?	?	16µM*	-95*
O=C(NNC(=S)NC(=O)c1ccc(F)cc1)c1cccnc1	-21%	-13%	?	18µM*	22
CCNc1ccc(S(=O)(=O)N(C)C)cc1NCC(=O)Nc1ccccc1F	8%	4%	-11%	?	8
Nc1ccc(C=Cc2ccc(N)cc2)cc1	-28%	?	21µM*	18µM*	-13
CC(C)(C)Cn1nc(-c2ccc(Cl)cc2)c2c(N)ncnc21	nt	nt	8.4µM*	?	nt
COc1cc2c(cc1NC(=O)C(C)NCc1ccccc1)oc1ccccc12 (stereo unspecified)	?	?	?	16µM*	-6
CCOc1ccc(/C=C/C2=Cc3c(sc(NC(=O)CSc4n[nH]c(N)n4)c3C#N)C(C)(C)C2)cc1	?	?	13µM*	15µM*	-93*
CN(Cc1cccc(C(F)(F)F)c1)C(=O)C1CCC(=O)N(CC2CCCCC2)C1 (stereo unspecified)	-3%	0%	?	16µM*	-16
O=C(O)C(O)C(O)c1nc2ccccc2[nH]1 (stereo unspecified)	12%	9%	1%	0%	4
COc1ccccc1CN(C)C(=O)C(NC(=O)Cc1cccc2ccccc12)C(C)C (stereo unspecified)	-30%	-30%	?	23µM*	-62*
O=C(Nc1cccs1)Nc1nnc([C@@H]2C[C@H](O)[C@@H](CO)O2)s1	2%	6%	-30%	-15%	62
SMILES	HT1080NT lethal	HT1080 IDH1KD tx	TDP1 cell CPT	DT40 TDP1 no CPT	IL-1B inflam inh
COc1ccc(-c2ccc3nnc(SCC(=O)N4CCCC4)n3n2)cc1	-7%	0%	-28%	-24%	?
CN(Cc1ccccc1)C(=O)c1ccc(NC(=O)Cc2ccc(NC(=O)C3CCCN(C(=O)C4CC4)C3)cc2)cc1 (stereo unspecified)	0%	-1%	?	?	1
CCOC(=O)C1CCC(CN(Cc2ccc(Cl)cc2)S(=O)(=O)c2cccc(Cl)c2C)CC1 (stereo unspecified)	nt	nt	23µM*	18µM*	nt
COc1ccc(NC(=O)CC2SC(N3CCCC3)=NC2=O)cc1Cl (stereo unspecified)	-7%	-2%	-21%	?	35
CCOC(=O)C1=C(CSc2nc3ccccc3s2)NC(=O)NC1c1ccc(OC)cc1 (stereo unspecified)	?	?	21µM*	18µM*	-86*
Cc1cccc2sc(N(CCCN(C)C)C(=O)COc3ccc(Cl)cc3)nc12	?	?	?	?	-60*
COc1ccc(NC(=O)c2cccs2)cc1NC(=O)c1ccco1	-1%	-2%	?	?	?
Cc1cccn2c(=O)nc(SCC(=O)N3CCCCCC3)nc12	-4%	-4%	-24%	?	-8
COc1ccc(Cn2nnnc2CN2CCC(c3nc4ccccc4s3)CC2)cc1	-14%[9.24 µM]	?	?	?	?
COc1ccc(S(=O)(=O)Nc2ccc3c(c2)N(C(C)=O)CCC3)cc1	-22%	-18%	18µM*	16µM*	8
CCc1ccccc1NC(=O)Cn1c(=O)oc2ccccc21	nt	nt	2.3µM*	0.46µM*	nt
CCC(C(=O)NCCc1cc(OC)ccc1OC)n1nc(C)c2c(C)n(-c3ccccc3)nc2c1=O (stereo unspecified)	nt	nt	18µM*	?	nt
CSc1nc(NCc2ccccc2)c2c3c(sc2n1)CN(C)CC3	?	?	23µM*	23µM*	?
COc1ccc(CN(C)CC(=O)Nc2ccccc2C(F)(F)F)cc1	-14%	-1%	?	?	16
COc1ccc(-n2nc3cc(C)c(NC(=O)Cc4ccc(Cl)cc4)cc3n2)cc1	nt	nt	5%	-7%	nt
CC(C)C[C@H]1CNC(=S)N1C[C@H]1CCCN1C[C@H](Cc1ccc(O)cc1)N1C[C@H](Cc2ccccc2)N(CC2CCCCC2)C1=S	-19%	-4%	?	18µM*	-16
COCOc1cccc(CN2CCC2(C)C(=O)Nc2ccc(C)cc2)c1 (stereo unspecified)	?	-25%	?	?	-14

High-throughput results deposited in PubChem BioAssay by National Center for Advancing Translational Sciences (NCATS).
